Results: PubChem BioAssay AID588466 (NMMLSC, 2011)
Several values for one entry are separate records, joined by “and”; a condition that tells them apart may be missing. Equal entries are not always repeated. Among all 2,100 compounds or so, about 30 (1%) were called active. A selection follows. Unmarked numbers belong to inactive results.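 Rule for the calls: active = compounds whose mean binding response over two repeats is below 75% of the DMSO control; inactive = the rest.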

What follows are compounds tested against Desmoglein-3 (Homo sapiens) (UniProt P32926) (assay: inhibitors of anti-DSG3 scFv binding to DSG3, confirmation, biochemical, cherry pick 1, bead-based, flow cytometry (AID 588466;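 note: 100% = 2% DMSO vehicle and 0% = excess soluble DSG3 blocking control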)). Conditions: Protein G beads with DSG3, scFv-GFP binding, at 10 µM, active compounds read low.
Chain of Desmoglein-3 (Homo sapiens) (P32926 whole entry, looked up): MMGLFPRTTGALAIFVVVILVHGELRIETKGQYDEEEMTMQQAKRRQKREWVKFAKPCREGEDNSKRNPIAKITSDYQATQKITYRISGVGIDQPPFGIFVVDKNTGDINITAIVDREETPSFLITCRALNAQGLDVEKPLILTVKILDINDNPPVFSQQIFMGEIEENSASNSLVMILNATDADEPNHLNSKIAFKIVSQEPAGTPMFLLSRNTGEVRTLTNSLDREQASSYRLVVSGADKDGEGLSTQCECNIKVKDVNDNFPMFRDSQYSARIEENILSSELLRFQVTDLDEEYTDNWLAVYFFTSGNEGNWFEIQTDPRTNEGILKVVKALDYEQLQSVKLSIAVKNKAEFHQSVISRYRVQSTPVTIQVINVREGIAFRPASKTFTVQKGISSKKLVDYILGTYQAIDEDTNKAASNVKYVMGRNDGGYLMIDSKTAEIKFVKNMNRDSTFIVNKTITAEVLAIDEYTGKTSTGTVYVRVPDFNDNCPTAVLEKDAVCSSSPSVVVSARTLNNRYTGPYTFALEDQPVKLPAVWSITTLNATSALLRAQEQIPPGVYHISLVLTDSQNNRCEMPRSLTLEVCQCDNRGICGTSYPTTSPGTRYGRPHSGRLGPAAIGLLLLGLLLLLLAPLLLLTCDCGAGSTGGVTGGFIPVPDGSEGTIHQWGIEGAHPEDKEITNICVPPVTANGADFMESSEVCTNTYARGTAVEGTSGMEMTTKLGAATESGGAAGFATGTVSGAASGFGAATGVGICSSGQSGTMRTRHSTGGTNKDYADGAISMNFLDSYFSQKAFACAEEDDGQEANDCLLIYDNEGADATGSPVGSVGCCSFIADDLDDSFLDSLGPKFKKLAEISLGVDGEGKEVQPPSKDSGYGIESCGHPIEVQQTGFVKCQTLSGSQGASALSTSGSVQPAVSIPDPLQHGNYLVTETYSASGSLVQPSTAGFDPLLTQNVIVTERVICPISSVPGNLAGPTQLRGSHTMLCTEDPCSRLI

Compound	binding response (% of DMSO)
O=C(CSc1nnc(CNC(=O)c2ccc(F)cc2)o1)Nc1nccs1	99.5%
CCOC(=O)N1CCC(n2c(SCC(=O)c3ccccc3)nc3ccsc3c2=O)CC1	93.2%
COc1ccc(CC(=O)OCC(=O)NCc2ccc3c(c2)OCO3)cc1OC	99.5%
CCOC(=O)c1cccc(NC(=O)c2ccc3c(c2)C(=O)N(CC2CCCO2)C3=O)c1 (stereo not given)	103%
CCOC(=O)C1=C(O)/C(=C/c2ccc(-c3ccccc3C(=O)O)o2)SC1=Nc1ccc(C)cc1	108%
CCOc1ccc(/C(O)=C2/C(=O)C(=O)N(c3cc(C)on3)C2c2ccc(C(=O)OC)cc2)cc1 (stereo not given)	98.1%
O=C(Oc1cccc(C(=S)N2CCOCC2)c1)c1ccccc1	94.4%
COc1cccc(C(=O)Nc2cc(-c3cn4cccnc4n3)ccc2C)c1	102%
CNC(=O)CN1C(=O)NC(c2ccccc2)(c2ccccc2)C1=O	100%
Cc1ccsc1-c1nc(-c2ccccc2)c(-c2ccccc2)[nH]1	77.9%
O=C(O)c1ccc(-c2ccc(/C=C3\NC(=O)N(Cc4ccc(Cl)cc4)C3=O)o2)cc1Cl	103%
CCc1ccc(Cn2nnc(C(=O)Nc3ccc(OC)cc3OC)c2N)cc1	96.2%
Cc1ccc(NC(=O)Cc2ccc([N+](=O)[O-])cc2)c(Br)c1	95.5%
CSc1nc(C2CC2)cc(-c2cccs2)c1C#N	94.5%
CN(C)S(=O)(=O)c1cccc(NC(=O)COC(=O)c2cc3ccccc3oc2=O)c1	90.6%
COc1ccc(CNS(=O)(=O)c2cn(C)c(=O)n(C)c2=O)cc1	95%
CN(Cc1cc2ccccc2[nH]c1=O)S(C)(=O)=O	100%
COc1ccc(-c2csc(NC(=O)c3cc(C)on3)c2C#N)cc1OC	97.8%
Cc1nc2scc(C)n2c(=O)c1S(=O)(=O)NCc1ccc(F)cc1	107%
COc1ccc(CNC(=O)C(C)n2nc(C)c3c(C)n(-c4ccccc4)nc3c2=O)c(OC)c1 (stereo not given)	95.7%
CC(C)CNC(=O)c1ccccc1NC(=O)CN(c1ccccc1)S(=O)(=O)N(C)C	102%
COc1ccc(S(=O)(=O)N2CCCCCC2)cc1NC(=O)CCNC(=O)c1ccc(Cl)cc1	107%
Cc1nnc(NC(=O)c2ccc(-c3ccc(Cl)cc3)o2)s1	104%

Compound	binding response (% of DMSO)
O=C(CSc1nc(=O)[nH]c2c1CCCC2)Nc1ccc(F)cc1F	106%
Cc1nc(SCc2nc3c([N+](=O)[O-])cccc3[nH]2)c2oc3ccccc3c2n1	108%
C=C(Br)CN1[C@@H](Cc2ccccc2)[C@H](O)[C@@]23C=C[C@@H](C[C@@H]2S1(=O)=O)O3	101%
Cc1ccc(S(=O)(=O)N2CCCCC2)cc1NC(=O)CCNC(=O)c1ccccc1Cl	98.5%
CC(=O)Nc1nnc(CCS(=O)(=O)c2ccc(C)c(C)c2)s1	104%
CCOC(=O)Cc1csc(NC(=O)COc2ccccc2)n1	99.8%
O=C(Nc1cccc(NC(=O)c2ccc(Cl)cc2)n1)c1ccc(Cl)cc1	100%
CCOC(=O)c1ccc(-c2nnc(-c3ccc(Cl)cc3Cl)o2)cc1	100%
COc1ccc(CN(CCN(C)C)Cc2ccccc2)c(OC)c1	101%
CSCC[C@H](NC(=O)C1CCN(S(=O)(=O)c2ccc(C)cc2)CC1)C(=O)NCc1ccco1	106%
Cc1cnc(C(=O)N2CCN(S(=O)(=O)c3cc(C(F)(F)F)cc(C(F)(F)F)c3)CC2)cn1	110%
COc1ccc(Cl)c(NC(=O)NCCN2CCN(c3ccccc3)CC2)c1	67.9% (active)
CN(c1ccc(C(=O)NC2CC3CCC2C3)cc1)S(C)(=O)=O (stereo not given)	101%
CCOC(=O)N1CCC(NC(=O)c2cc3c(-c4ccc(Cl)cc4)nn(C)c3s2)CC1	95.6%
CC(=O)c1cc2c(cc1NC(=O)c1ccc(Cl)cc1)OCCO2	87.5%
O=C(Nc1cc(Cl)ccc1-n1cncn1)c1cn2ccccc2n1	111%
COc1ccc(NC(=O)c2ccc(NC(=O)CN3CCN(c4ccccc4)CC3)cc2)cc1	90.4%
CCc1cc2cc3c(cc2nc1SCC(=O)Nc1cc(C)on1)OCO3	103%
COc1ccccc1-c1cc(N)n(S(=O)(=O)c2ccc(F)c(C)c2)n1	100%
Cc1ccc(C)n1NC(=O)c1cccs1	91.4%
COc1ccc(CNC(=O)c2cnc(C)cn2)cc1	101%
CCOc1ccc2nc(NC(=O)c3ccc(S(=O)(=O)N4CCOCC4)cc3)sc2c1	77.7%
COc1ccc(OC)c(NS(=O)(=O)c2ccc(-c3coc(C)n3)cc2)c1	97.3%

Compound	binding response (% of DMSO)
CCOC(=O)c1c(S(=O)(=O)NCC(C)c2ccccc2)c(C)n(C)c1C (stereo not given)	97.9%
CCOc1cc(S(=O)(=O)Nc2ccc(Cl)cn2)ccc1F	112%
C[C@H]1COC(=O)[C@@H](Cc2ccc(F)cc2)CC/C=C/C[C@@H](CC(=O)N(CCO)Cc2ccccc2)C(=O)N1	104%
COc1ccc(-c2cn3c(C)c(C(=O)NC(C)C)sc3n2)cc1	95.9%
COc1ccc(CNC(=O)c2ccc(Cl)c(NC3=NC4CS(=O)(=O)CC4S3)c2)cc1 (stereo not given)	104%
CCc1nnc(NC(=O)CCC(=O)NCc2ccccc2Cl)s1	97.5%
Cc1cnc(NS(=O)(=O)c2ccccc2)c(C)n1	98.8%
CCSc1nnc(NC(=O)CSc2nnc(CNC(=O)c3ccc(OC)cc3)o2)s1	102%
COC(=O)c1oc2ccc(Cl)cc2c1NC(C)=O	100%
CC(=O)c1ccc(OCC(O)CN2CC(C)OC(C)C2)cc1 (stereo not given)	104%
CSc1nc2ccc(NC(=O)c3cccs3)cc2s1	102%
O=C(CN1CCN(S(=O)(=O)c2ccccc2)CC1)Nc1cccc(C(F)(F)F)c1	110%
O=C(NCc1ccccc1)C1CCN(S(=O)(=O)c2cccc3cccnc23)CC1	109% and 103%
C=CCNc1nc(-c2cccc(OC)c2O)nc2ccccc12	92.4%
Nc1cccc(C(=O)c2ccccc2C(=O)O)c1	98.2%
COc1ccc(CCN2C(=O)C(Oc3ccccc3C)C2c2ccc3c(c2)OCO3)cc1OC (stereo not given)	101%
O=C(c1cc(S(=O)(=O)N2CCOCC2)ccc1F)N1CCCc2ccccc21	104%
Cc1ccc(/C=N/N2CCN(c3ccc(Cl)cc3)CC2)o1	101%
CC(=O)c1c(C)[nH]c(C(=O)NCc2ccc(Cl)cc2)c1C	105%
CCOc1c(Br)cc(C(=O)Nc2cccc(S(=O)(=O)N3CCOCC3)c2)cc1OC	102%
C=CCN1C2CCCC1CC(NC(=O)Nc1cccc(C(C)=O)c1)C2 (stereo not given)	104%
O=C(c1cnn(-c2nc3ccccc3s2)c1)c1ccccc1O	102%
CSCCC(NC(=O)C1CCC(C)CC1)C(=O)OCC(=O)c1ccc(Cl)cc1 (stereo not given)	107%

Compound	binding response (% of DMSO)
COc1ccc(NC(=O)c2cc(-c3ccco3)nc3ccccc23)cc1	74.5%
O=C(O)C1(Nc2ccc(Br)cc2)CCCC1	98.6%
O=C(Nc1ccc(NS(=O)(=O)c2ccccc2)cc1)c1ccc(Cl)cc1	49.9%
CCOc1ccccc1NS(=O)(=O)c1ccc2[nH]c(=O)[nH]c2c1	89.3%
COC(=O)c1ccc(NC(=O)COc2ccc3c(c2)OCO3)cc1	102%
FC(F)(F)c1cc(-c2ccco2)nc(NCCc2ccccc2)n1	106%
CCn1cc(C(=O)NCc2cccnc2)c(=O)c2cc(F)c(N3CCN(C(=O)c4ccco4)CC3)cc21	105%
CCCN(CCC)CCNC(=O)Cn1cnc2sc(C)c(S(=O)(=O)N3CCOCC3)c2c1=O	99.3%
COc1ccc(CCNC(=O)COc2cccc(-n3cnnn3)c2)cc1	108%
CC(=O)N1C(=O)/C(=C2\SC(=S)N(c3c(C)n(C)n(-c4ccccc4)c3=O)C2=O)c2ccccc21	87.6%
COc1ccc(C(=O)NCc2nnc(SCC(=O)N3CCc4ccccc43)n2C2CCCCC2)cc1	91%
CCN1C(=O)[C@H]2[C@@H](c3ccc(C)cc3)N3C(=O)N(c4ccc(OC)cc4)C(=O)[C@@]3(Cc3ccccc3)[C@H]2C1=O	98.4%
CC1=C(C(N)=O)C(c2cccnc2)n2nc(SCc3ccccc3Cl)nc2N1 (stereo not given)	103%
Cc1ccccc1NC(=O)Nc1nc2ccc(S(C)(=O)=O)cc2s1	89.9%
COc1cc(CN2CCC(n3nccc3NC(=O)C3CC3)CC2)cc(OC)c1	104%
Cc1cc(=O)oc2cc(OCC(=O)OCC(=O)Nc3ccccc3Br)ccc12	112%
O=c1c2nnn(Cc3ccc(Cl)cc3)c2ncn1Cc1ccc(F)cc1	93.7%
CC(=O)c1ccc(NC(=O)Cn2cnc(S(=O)(=O)N3CCC(C)CC3)c2)cc1	98.2%
CCCCN(CCCC)C(=O)c1cc(Cl)ccc1[N+](=O)[O-]	98.8%
CC(=O)Nc1ccc(C(=O)OCC(=O)c2ccc(S(=O)(=O)N3CCCCC3)cc2)cc1	110%
Cc1ccc(NC(=O)COc2ccc3c(c2)OCO3)c(C)c1	103%
